Experimental data taken from the supplement of paper PMC12282887.
± gives the standard deviation of the averaged measurements.

Experiments:
Assay in all cases: promoter activity interaction Z-score (Lux/OD deviation from empty-vector control); higher = stronger promoter induction by the compound
[1] = system: E. coli BW25113 acrABp lux reporter
Outline: (§1)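 In 384-well plates, 40 µl LB Lennox cultures of E. coli BW25113 with low-copy luxCDABE promoter reporters grew at 37°C. Optical density at 600 nm and light output were recorded every 30 min for 12 h, with windows of 0–8 h for wild type and 1–9 h for deletion strains, and wells under 10% of the median growth value were left out. Each value is a Z-transformed residual of growth-normalised luminescence fitted against a control.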

[2] = system: E. coli BW25113 micFp lux reporter
Outline: as §1

[3] = system: E. coli BW25113 ompFp lux reporter
Outline: as §1

[4] = system: E. coli BW25113 robp lux reporter
Outline: as §1

[5] = system: E. coli BW25113 soxSp lux reporter
Outline: as §1

[6] = system: E. coli BW25113 tolCp lux reporter
Outline: as §1

[7] = 35.6 µg/ml, genetic background: wild type
[8] = 35.6 µg/ml, genetic background: ΔmarA
[9] = 35.6 µg/ml, genetic background: Δrob
[10] = 35.6 µg/ml, genetic background: ΔsoxS
[11] = 71.1 µg/ml, genetic background: wild type
[12] = 71.1 µg/ml, genetic background: ΔmarA
[13] = 71.1 µg/ml, genetic background: Δrob
[14] = 71.1 µg/ml, genetic background: ΔsoxS
[15] = 142.3 µg/ml, genetic background: wild type
[16] = 142.3 µg/ml, genetic background: ΔmarA
[17] = 142.3 µg/ml, genetic background: Δrob
[18] = 142.3 µg/ml, genetic background: ΔsoxS
[19] = 284.5 µg/ml, genetic background: wild type
[20] = 284.5 µg/ml, genetic background: ΔmarA
[21] = 284.5 µg/ml, genetic background: Δrob
[22] = 284.5 µg/ml, genetic background: ΔsoxS

CC[C@H](C)[C@H](N)C1=N[C@H](C(=O)N[C@@H](CC(C)C)C(=O)N[C@H](CCC(=O)O)C(=O)N[C@H](C(=O)N[C@H]2CCCCNC(=O)[C@H](CC(N)=O)NC(=O)[C@@H](CC(=O)O)NC(=O)[C@H](Cc3cnc[nH]3)NC(=O)[C@@H](Cc3ccccc3)NC(=O)[C@H]([C@@H](C)CC)NC(=O)[C@@H](CCCN)NC2=O)[C@@H](C)CC)CS1 [Bacitracin]
promoter activity interaction Z-score [1, 7]: 0.238 ± 0.011 | promoter activity interaction Z-score [1, 8]: 0.0967 ± 0.69 | promoter activity interaction Z-score [1, 9]: 0.103 ± 0.11 | promoter activity interaction Z-score [1, 10]: -0.486 ± 0.28 | promoter activity interaction Z-score [1, 11]: -0.189 ± 0.25 | promoter activity interaction Z-score [1, 12]: -0.152 ± 0.45 | promoter activity interaction Z-score [1, 13]: -0.3 ± 0.21 | promoter activity interaction Z-score [1, 14]: -0.354 ± 0.56 | promoter activity interaction Z-score [1, 15]: -0.563 ± 0.27 | promoter activity interaction Z-score [1, 16]: 0.111 ± 0.27 | promoter activity interaction Z-score [1, 17]: -0.64 ± 0.089 | promoter activity interaction Z-score [1, 18]: -0.484 ± 0.29 | promoter activity interaction Z-score [1, 19]: -0.416 ± 0.21 | promoter activity interaction Z-score [1, 20]: -0.491 ± 0.073 | promoter activity interaction Z-score [1, 21]: -0.296 ± 0.36 | promoter activity interaction Z-score [1, 22]: 0.474 ± 0.51 | promoter activity interaction Z-score [2, 7]: -0.0989 ± 0.035 | promoter activity interaction Z-score [2, 8]: -0.0164 ± 0.05 | promoter activity interaction Z-score [2, 9]: 0.0475 ± 0.15 | promoter activity interaction Z-score [2, 10]: -0.478 ± 0.18 | promoter activity interaction Z-score [2, 11]: -0.268 ± 0.032 | promoter activity interaction Z-score [2, 12]: -0.0396 ± 0.049 | promoter activity interaction Z-score [2, 13]: -0.239 ± 0.028 | promoter activity interaction Z-score [2, 14]: -0.278 ± 0.083 | promoter activity interaction Z-score [2, 15]: -0.506 ± 0.083 | promoter activity interaction Z-score [2, 16]: -0.139 ± 0.089 | promoter activity interaction Z-score [2, 17]: -0.177 ± 0.087 | promoter activity interaction Z-score [2, 18]: -0.0874 ± 0.23 | promoter activity interaction Z-score [2, 19]: 0.124 ± 0.091 | promoter activity interaction Z-score [2, 20]: -0.167 ± 0.014 | promoter activity interaction Z-score [2, 21]: -0.188 ± 0.095 | promoter activity interaction Z-score [2, 22]: 0.2 ± 0.17 | promoter activity interaction Z-score [3, 7]: 0.637 ± 0.23 | promoter activity interaction Z-score [3, 8]: 0.358 ± 0.11 | promoter activity interaction Z-score [3, 9]: 0.253 ± 0.87 | promoter activity interaction Z-score [3, 10]: -0.738 ± 0.32 | promoter activity interaction Z-score [3, 11]: 0.389 ± 0.42 | promoter activity interaction Z-score [3, 12]: 0.103 ± 0.39 | promoter activity interaction Z-score [3, 13]: -0.153 ± 0.32 | promoter activity interaction Z-score [3, 14]: -0.256 ± 0.011 | promoter activity interaction Z-score [3, 15]: -0.463 ± 0.37 | promoter activity interaction Z-score [3, 16]: 0.405 ± 1.2 | promoter activity interaction Z-score [3, 17]: -0.823 ± 0.087 | promoter activity interaction Z-score [3, 18]: 0.0137 ± 0.45 | promoter activity interaction Z-score [3, 19]: 1.52 | promoter activity interaction Z-score [3, 20]: 0.962 ± 0.71 | promoter activity interaction Z-score [3, 21]: 1.05 ± 1.1 | promoter activity interaction Z-score [3, 22]: 1.9 ± 0.51 | promoter activity interaction Z-score [4, 7]: 0.859 ± 0.14 | promoter activity interaction Z-score [4, 8]: -0.334 ± 0.088 | promoter activity interaction Z-score [4, 9]: 0.568 ± 0.89 | promoter activity interaction Z-score [4, 10]: 0.00456 ± 0.7 | promoter activity interaction Z-score [4, 11]: 0.186 ± 0.99 | promoter activity interaction Z-score [4, 12]: 0.452 ± 0.16 | promoter activity interaction Z-score [4, 13]: 0.266 ± 0.06 | promoter activity interaction Z-score [4, 14]: -0.45 ± 0.04 | promoter activity interaction Z-score [4, 15]: -0.429 ± 0.72 | promoter activity interaction Z-score [4, 16]: 0.326 ± 0.28 | promoter activity interaction Z-score [4, 17]: -0.561 ± 0.13 | promoter activity interaction Z-score [4, 18]: -0.919 ± 0.74 | promoter activity interaction Z-score [4, 19]: -0.714 ± 0.18 | promoter activity interaction Z-score [4, 20]: -0.548 ± 0.32 | promoter activity interaction Z-score [4, 21]: -0.858 ± 1 | promoter activity interaction Z-score [4, 22]: -0.93 ± 0.068 | promoter activity interaction Z-score [5, 7]: 0.0222 ± 0.019 | promoter activity interaction Z-score [5, 8]: -0.0752 ± 0.056 | promoter activity interaction Z-score [5, 9]: 0.145 ± 0.063 | promoter activity interaction Z-score [5, 10]: -0.325 ± 0.089 | promoter activity interaction Z-score [5, 11]: -0.173 ± 0.011 | promoter activity interaction Z-score [5, 12]: -0.209 ± 0.049 | promoter activity interaction Z-score [5, 13]: -0.232 ± 0.096 | promoter activity interaction Z-score [5, 14]: -0.288 ± 0.14 | promoter activity interaction Z-score [5, 15]: -0.325 ± 0.11 | promoter activity interaction Z-score [5, 16]: -0.318 ± 0.0051 | promoter activity interaction Z-score [5, 17]: -0.254 ± 0.028 | promoter activity interaction Z-score [5, 18]: -0.236 ± 0.42 | promoter activity interaction Z-score [5, 19]: -0.265 ± 0.017 | promoter activity interaction Z-score [5, 20]: -0.188 ± 0.075 | promoter activity interaction Z-score [5, 21]: -0.556 ± 0.091 | promoter activity interaction Z-score [5, 22]: 0.196 | promoter activity interaction Z-score [6, 7]: 0.175 ± 0.14 | promoter activity interaction Z-score [6, 8]: 0.3 ± 0.76 | promoter activity interaction Z-score [6, 9]: -0.634 ± 0.13 | promoter activity interaction Z-score [6, 10]: -0.127 ± 0.13 | promoter activity interaction Z-score [6, 11]: -0.904 ± 0.76 | promoter activity interaction Z-score [6, 12]: -0.251 ± 0.39 | promoter activity interaction Z-score [6, 13]: -0.77 ± 0.38 | promoter activity interaction Z-score [6, 14]: -0.771 ± 0.63 | promoter activity interaction Z-score [6, 15]: -1.08 ± 0.47 | promoter activity interaction Z-score [6, 16]: -0.183 ± 0.34 | promoter activity interaction Z-score [6, 17]: -0.421 ± 0.15 | promoter activity interaction Z-score [6, 18]: -0.321 ± 0.69 | promoter activity interaction Z-score [6, 19]: -0.273 ± 0.36 | promoter activity interaction Z-score [6, 20]: -0.299 ± 0.51 | promoter activity interaction Z-score [6, 21]: -1.24 ± 0.052 | promoter activity interaction Z-score [6, 22]: -0.245 ± 0.87
